mHtt clearance: compounds clearing mutant huntingtin protein; HeLa Exon1htt(103Q)mCFP, aggregate imaging; zero = plate's median compound well; inhibition, % at 1.5 µM; 47,000 tested, 0.42% active; AID 853;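 active means inhibition of aggregate fluorescence above about 70%, also judged a hit by eye on the cell image, limit read from the data, passing the limit was not always enough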;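 further: cells exposed to compound for three days before fixation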
Her2 expr inh: inhibitors of human Her2 kinase expression. SKBR-3 HER2 protein level, AlphaScreen, 18-24 h; hits give low values. HER2 level % of control, % at 10 µM. AID 645. 65,000 tested, 0.69% active;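 active means HER2 level under 5% of the carrier-only control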;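 further: 100% = DMSO carrier and 0% = 500 nM PU-H71 HSP90 inhibitor; lower value means stronger loss of Her2 protein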
Target sequence (P04626 whole entry, looked up): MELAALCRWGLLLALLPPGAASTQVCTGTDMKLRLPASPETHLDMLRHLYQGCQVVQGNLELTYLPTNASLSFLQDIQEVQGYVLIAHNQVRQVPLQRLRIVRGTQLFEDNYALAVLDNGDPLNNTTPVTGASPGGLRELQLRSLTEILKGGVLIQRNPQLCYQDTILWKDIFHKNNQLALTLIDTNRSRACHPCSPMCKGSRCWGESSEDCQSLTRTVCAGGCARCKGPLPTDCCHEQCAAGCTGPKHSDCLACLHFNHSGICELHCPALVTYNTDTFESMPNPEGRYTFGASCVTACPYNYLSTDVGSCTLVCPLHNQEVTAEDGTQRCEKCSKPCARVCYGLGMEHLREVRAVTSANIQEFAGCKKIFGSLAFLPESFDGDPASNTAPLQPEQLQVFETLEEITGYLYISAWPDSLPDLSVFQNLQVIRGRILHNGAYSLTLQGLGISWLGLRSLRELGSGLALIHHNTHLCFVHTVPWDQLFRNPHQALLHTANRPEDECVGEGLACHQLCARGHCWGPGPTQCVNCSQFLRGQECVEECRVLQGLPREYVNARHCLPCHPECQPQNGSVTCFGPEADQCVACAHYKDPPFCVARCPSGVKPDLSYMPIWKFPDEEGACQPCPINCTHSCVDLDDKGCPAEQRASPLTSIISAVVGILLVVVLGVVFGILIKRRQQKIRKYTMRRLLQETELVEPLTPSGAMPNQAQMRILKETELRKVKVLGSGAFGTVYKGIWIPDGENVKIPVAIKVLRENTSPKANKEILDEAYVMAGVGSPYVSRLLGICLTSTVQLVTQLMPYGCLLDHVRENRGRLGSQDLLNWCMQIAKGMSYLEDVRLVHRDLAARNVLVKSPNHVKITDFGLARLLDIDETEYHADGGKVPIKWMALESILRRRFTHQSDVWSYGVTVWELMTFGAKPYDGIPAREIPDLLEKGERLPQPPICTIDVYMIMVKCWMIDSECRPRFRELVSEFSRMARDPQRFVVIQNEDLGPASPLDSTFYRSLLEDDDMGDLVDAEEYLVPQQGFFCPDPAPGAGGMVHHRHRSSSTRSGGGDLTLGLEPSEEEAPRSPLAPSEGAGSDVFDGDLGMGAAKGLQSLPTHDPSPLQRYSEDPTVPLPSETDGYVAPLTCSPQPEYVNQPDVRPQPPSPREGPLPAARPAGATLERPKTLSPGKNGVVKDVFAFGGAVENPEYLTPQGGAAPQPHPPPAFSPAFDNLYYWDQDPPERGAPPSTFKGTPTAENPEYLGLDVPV
SKBR3 24h inh: SK-BR-3 proliferation inhibitors. SK-BR-3 viability, CellTiter-Glo ATP luminescence, 24 h; hits give low values. viability, % at 10 µM. 41,000 tested, 0.47% active. AID 847;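 active means viability at or below the median of all test compounds minus 3 SD, in both replicates if run twice, cut at about 45% in these data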;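 further: 100% = median untreated cell wells and 0% = median positive control drug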
Starred values were filed as active, the others as inactive; / = no result shown. Compounds with a hit are over-represented: about 0.97% of the library has one in this group of screens.

SMILES | mHtt clearance | Her2 expr inh | SKBR3 24h inh
CCOc1ccc(NC(=O)C/C(N)=N/O)cc1 | -8 | -21* | 78
O=C(CCN1C(=O)C2CC=C(Cl)CC2C1=O)NC1CCCCC1 (configuration not stated) | / | 79 | 69
CC1(C)NC(=O)N(CCCSc2ccc(Cl)cc2)C1=O | / | 78 | 83
O=C(O)CCCN=CC1=C(O)C(C(=O)c2ccccc2)CCC1=O (configuration not stated) | 16 | / | /
CCc1nnc(NC(=O)c2ccc(S(=O)(=O)N(CCOC)CCOC)cc2)o1 | 20 | 133 | 35*
CCCCOc1ccc(C(=O)C(CN2CCOCC2)c2ccccc2)cc1 (configuration not stated) | -13 | / | /
CSc1nsc(SC)c1C(=O)N1CCN(S(=O)(=O)c2ccc(C)cc2)C1C(C)C (configuration not stated) | 0 | / | /
CCOc1ccccc1NC(=O)Cn1nnc(-c2ccc(OCC)c(OCC)c2)n1 | -77 | -20* | 97
O=C1c2ccccc2C(=O)C1Cc1cccc2ccccc12 | 4 | / | /
CSCC[C@H](NC(=O)OC(C)(C)C)c1nnc(SCC=C(C)C)o1 | / | 85 | 78
Cc1cc(C)nc(N2CCC(C(=O)NCc3cccc(C(F)(F)F)c3)CC2)n1 | -10 | 100 | 40*
CCN(CC(=O)NCc1ccc(F)cc1)CC(O)COCc1cccc(OC)c1 (configuration not stated) | -88 | 84 | /
COc1cc2c(cc1OC)C(C)N(C(=O)C1COc3ccccc3O1)CC2 (configuration not stated) | / | 117 | /
Cc1ccc(CNC(=O)Cn2c(=O)oc3ccccc32)o1 | / | 117 | 38*
Cc1cc(NC(=O)C(C)C)ncc1NC(=O)CCc1ccccc1 | -19 | 137 | /
Cc1c(NC(=O)CSc2ccccc2C(=O)Nc2cccnc2)c(=O)n(-c2ccccc2)n1C | / | 103 | /
CCc1c(C(=O)NCc2ccc3c(c2)OCO3)[nH]c(C)c1C(C)=O | / | 86 | 99
O=c1c2ccccc2nc(COc2ccccc2)n1/N=C/c1ccco1 | / | 117 | 94
CCC(CCC(=O)Nc1cccc(C(=O)O)c1)C(=O)O (configuration not stated) | 27 | 89 | 75
O=C(CSc1ccc2nnc(-c3cccnc3)n2n1)NCc1ccc2c(c1)OCO2 | 0 | -17* | /
O=S(=O)(N1CCOCC1)n1c(Cc2ccccc2)nc2ccccc21 | 25 | 99 | 76
O=C(Cc1ccccc1)N1CCCC(c2nc(-c3cccs3)no2)C1 (configuration not stated) | 51 | 81 | 41*
COc1cc(CNC(C)(C)CO)ccc1OCC(=O)Nc1ccc(Br)cc1 | 27 | / | /
O=C(O)CCC(=O)Nc1nnc(C(F)(F)F)s1 | / | 105 | 40*
CN(Cc1ccccc1)C(=O)CN(Cc1ccccc1)S(C)(=O)=O | -33 | / | /
SMILES | mHtt clearance | Her2 expr inh | SKBR3 24h inh
Nc1ccc2ncccc2c1N | / | -19* | 88
COc1cc(-c2noc(CCCC(=O)NCc3ccco3)n2)cc(OC)c1OC | -22 | 103 | 84
OCCN1CCN(CCCN2c3ccccc3Sc3ccc(C(F)(F)F)cc32)CC1 | / | -9.1* | 16*
COc1ccc(-c2cc(C(F)(F)F)nc(SCC(=O)Nc3cc(C)on3)n2)cc1 | -47 | 60 | 73
CCOc1ccc(NC(=O)CSC(N)=O)cc1 | / | 108 | /
CCn1c(C)cc(=S)c2ccccc21 | -34 | -19* | 85
CCOc1ccc(-c2noc(-c3ccncc3)n2)cc1OCC | / | 110 | 109
CC1(C)Cc2noc(N)c2C(C)(C)N1O | / | 79 | /
CC(=O)N/C(=C\c1ccccc1Cl)C(=O)O | -55 | / | /
COc1cc(C2c3c(oc4c(C)cc(C)cc4c3=O)C(=O)N2Cc2cccnc2)cc(OC)c1OC (configuration not stated) | / | 73 | 60
COC(=O)c1sc(NC(=O)c2ccco2)nc1C | / | 91 | /
CC(CS(=O)(=O)c1ccc2ccccc2c1)N1CCN(C2CCCCC2)CC1 (configuration not stated) | 34 | / | /
Cc1c(NC(=O)c2ccccc2)c(=O)n(-c2ccccc2)n1C | 78* | / | /
Cc1ccc(S(=O)(=O)CCC(=O)OCC(=O)Nc2cc(C)on2)cc1 | 40 | 90 | /
Cn1c(CSc2nc3ccccc3n2C)nc2ccccc21 | 40 | / | /
Cc1ccc(S(=O)(=O)CC(=O)N(C)C)cc1 | -45 | 100 | 96
COC(=O)C1=C(N)Oc2cc(C)n(C)c(=O)c2C1c1ccc(Cl)c(Cl)c1 (configuration not stated) | -46 | 3.3* | 117
Cc1cc(NC(=O)CCS(=O)(=O)c2nc(-c3ccccc3)cc(C(F)(F)F)n2)no1 | / | / | 39*
N=c1n(CCO)c2ccccc2n1CCOc1ccc(Cl)cc1Cl | 47 | 2.4* | /
COc1ccccc1NS(=O)(=O)c1cccc2cccnc12 | / | 115 | /
CCOC(=O)N1CCN(S(=O)(=O)c2ccc3c(c2)SCC(=O)N3)CC1 | -23 | 106 | /
Cn1cc(C(=O)c2ccc(F)cc2)cc1-c1nc2ccccc2n1C | -28 | 85 | 103
CCCC(=O)N1CCN(c2ccc(NC(=O)c3cc4ccccc4o3)cc2Cl)CC1 | / | -9.9* | 6.2*
O=C(NCc1ccc(F)cc1)N[C@@H](Cc1ccccc1)C(=O)O | / | 118 | 100
Cc1cc(-c2ccccc2C(=O)O)on1 | 35 | 98 | 134
SMILES | mHtt clearance | Her2 expr inh | SKBR3 24h inh
CC(=O)c1cc(-c2nc3ccccc3n2C)n(C)c1 | 71* | 73 | 88
CCc1ccc(-c2nc(CN3CCC(C(=O)NCCN(CC)c4ccccc4)CC3)c(C)o2)cc1 | / | -13* | /
O=C(c1cccs1)c1no[n+]([O-])c1C(=O)c1cccs1 | / | 9 | 57
Cc1ccc(S(=O)(=O)N(CC(=O)NCCC2=CCCCC2)Cc2ccccc2)cc1 | 38 | / | /
O=C(CSc1nnc2sc3ccccc3n12)NCc1ccc2c(c1)OCO2 | / | 96 | /
CC(C)CCn1c(SCc2ccc(Cl)cc2)nc2c1c(=O)[nH]c(=O)n2C | 56 | 44 | 80
Cn1c(CCNC(=O)c2ccco2)nc2cc(NS(=O)(=O)c3ccc(Cl)cc3)ccc21 | / | 92 | 93
CCCCN1C(=O)C(O)=C(C(C)=O)C1c1ccccc1 (configuration not stated) | -22 | / | /
CCn1c(C(=O)N2CCC(C(=O)NCCCSC3CCCCC3)CC2)cc2sccc21 | 4 | 68 | /
COc1cc2c(cc1OC)C(c1cc3cc4c(cc3[nH]c1=O)OCO4)N(C(=O)C(C)C)CC2 (configuration not stated) | 84* | / | /
N#Cc1nc(COc2ccccc2F)oc1NCc1ccc(F)cc1 | -193 | 99 | /
O=C(Nc1ccc(Cl)cc1)C1=Cc2ccccc2OC1 | -11 | / | /
CCOc1ccc(-c2nnn(CC(=O)c3ccc4c(c3)OCCO4)n2)cc1 | / | 99 | 104
CC(=O)N1CCc2cc(Br)cc(S(=O)(=O)N3CCCCCC3)c21 | -23 | 106 | 41*
Cc1oc(-c2cccc(Cl)c2)nc1CN1CCC(C(=O)NCc2cccnc2)CC1 | / | 102 | /
CCOCCCN(C(=O)c1ccco1)C(C(=O)NC1CCCC1)c1cccc(OC)c1OC (configuration not stated) | 16 | 136 | 101
COc1ccc(OCCn2c(=N)n(CCO)c3ccccc32)cc1 | -20 | 80 | 90
O=C(CN(Cc1ccccc1)S(=O)(=O)c1ccc(F)cc1)NCCC1=CCCCC1 | 76* | / | /

Screening results: PubChem, several laboratories
